From PubChem BioAssay AID651599 (National Center for Advancing Translational Sciences (NCATS), 2012)
Records with an inconclusive call do not appear. Calls of active or inactive are those of the source. Calls follow the shape of the dose curve; as a rule, active = well fitted inhibition curve with a large enough effect; inconclusive = small, poorly fitted or top-dose-only effect; inactive = no such curve, though single readings can be large or run the other way.

The molecules below were run against Tumor susceptibility gene 101 protein (Homo sapiens) (UniProt Q99816) (assay: qHTS Assay for Iinhibitors of HIV-1 Budding by Blocking the Interaction of PTAP/TSG101: Hit Validation in TR assay). Settings: Tsg101 binding domain + Texas Red-labeled PTAP peptide, fluorescence polarization, 20 min; series mostly up to 57.5 µM.
Outline: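 Fluorescence polarization: Tsg101 binding domain (10 uM final) with Texas Red-labelled PTAP peptide (50 nM final) in HEPES pH 7.5, 0.15 M NaCl, Tween 20, EDTA, TCEP; 20 min binding at room temperature after compound addition.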

Sequence of Tumor susceptibility gene 101 protein (Homo sapiens) (Q99816 whole entry, looked up, the tested form may be a part): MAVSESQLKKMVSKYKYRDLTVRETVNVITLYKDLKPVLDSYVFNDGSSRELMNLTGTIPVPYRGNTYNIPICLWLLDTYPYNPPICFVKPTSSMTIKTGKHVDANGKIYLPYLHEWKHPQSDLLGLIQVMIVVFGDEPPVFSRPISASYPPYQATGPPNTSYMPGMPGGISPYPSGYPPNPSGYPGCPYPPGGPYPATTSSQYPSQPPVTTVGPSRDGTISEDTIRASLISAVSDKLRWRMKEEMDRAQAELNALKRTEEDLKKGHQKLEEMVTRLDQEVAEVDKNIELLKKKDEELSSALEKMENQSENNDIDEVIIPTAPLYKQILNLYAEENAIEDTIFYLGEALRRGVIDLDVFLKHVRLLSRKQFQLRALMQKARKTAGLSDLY

Potency, inactive:
Nc1cccc2c(O)cc(S(=O)(=O)O)cc12
Cc1ccc2nc(-c3ccco3)c(Nc3ccccc3)n2c1
COc1ccc(OC)c(/C=C(\C#N)c2nc(-c3ccc(F)cc3)cs2)c1
CCN(C(=O)c1sc2nc3n(c(=O)c2c1C)CCCC3)c1ccccc1F
CN(C)c1ccc(/C=C2\SC(=O)N(CC(O)Cn3c4ccccc4c4ccccc43)C2=O)cc1 (configuration not stated)
COc1ccc2nc(N3CCCC3)c(C#N)cc2c1
Cc1nc(Nc2ccc(S(=O)(=O)N3CCCCC3C)cc2)c2nnn(Cc3ccccc3)c2n1 (configuration not stated)
CC[C@H](C)/C=C(C)/C=C/C1=CC2=CC(=O)[C@]3(C)OC(=O)[C@@H](C(C)=O)[C@@H]3C2=CO1
COCCCNC(=O)C(C#N)c1nc2ccccc2nc1N1CCCC1 (configuration not stated)
COCCN(CCOC)Cc1c(O)ccc2c1O/C(=C\c1ccco1)C2=O
O=C1Nc2ccc(F)cc2C12Nc1ccccc1-c1nnc(SCc3ccccc3F)nc1O2 (configuration not stated)
CCN(CC)c1ccc2cc(C(=O)NNC(=O)c3ccc(S(=O)(=O)N4CCCCC4)cc3)c(=O)oc2c1
Cc1ccc(C(=O)Nc2ccc(C(=O)O)cc2)cc1S(=O)(=O)NCc1ccccc1
O=C(CN1C(=O)NC(Cc2c[nH]c3ccccc23)C1=O)Nc1ccccc1C(F)(F)F (configuration not stated)
Nc1cnccc1C(=O)O
CCOC(=O)N1CCN(c2nc3ccccc3nc2C(C#N)S(=O)(=O)c2ccc(C)cc2)CC1 (configuration not stated)
Cc1ccc(-c2cccc(NC(=O)C3C4C=CC(C4)C3C(=O)O)c2)o1 (configuration not stated)
